Measured values published in PubChem BioAssay (Tox21).
Records with an inconclusive call do not appear. Values without a mark were called inactive. Active and inactive are the calls of the source. The call rests on the fitted dose curve; in most records, active means well fitted curve in the direction sought with a large enough effect in the repeat runs; inconclusive means weak or mixed curves; inactive means no such curve, though single readings can be large; an effect the other way counts as inactive or inconclusive.
On the % scale 0 is the no-effect control and ±100 the full control effect.

Test system: not listed separately
Assay: Caspase-3/7 induction in HepG2 cells by small molecules, qHTS cell viability counter screen (AID 1346981); further: nearly all actives have a fitted effect of over 30% in size
Conditions: CellTiter-Fluor fluorescence, 17 h; series mostly up to 92.4 µM; activity change, negative = cytotoxicity: at the top concentration
In short: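 Wild-type HepG2 cells (2,000/well) were allowed to settle for 5 hr at 37 C, 5% CO2, then dosed with compounds in DMSO by pin transfer. After 16 hr at 37 C, CellTiter-Fluor was added and fluorescence read 1 hr later.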
For NCCNC(=O)c1ccc(Cl)cn1, the “activity change, negative = cytotoxicity” value was 1.72% [at 42.5 µM]. In the case of CC1CCN(CCCC(=O)c2ccc(F)cc2)CC1, the “activity change, negative = cytotoxicity” value was 7.59% [at 42.5 µM]. In the case of OCCN1C[C@H](O)[C@@H](O)[C@H](O)[C@H]1CO, the “activity change, negative = cytotoxicity” value was -2.61% [at 42.5 µM]. For CCCCCCC(CCCCCCCCCCC(=O)OCC(COC(C)=O)OC(C)=O)OC(C)=O (stereo not given), the “activity change, negative = cytotoxicity” value was 0.692% [at 42.5 µM]. In the case of C#CC(O)C(CC)CCCC (stereo not given), the “activity change, negative = cytotoxicity” value was -0.911%. With O=C1OC(=O)c2cc([N+](=O)[O-])ccc21 the “activity change, negative = cytotoxicity” value was 5.02%. For COCCOC(=O)CC#N, the “activity change, negative = cytotoxicity” value was 0.127%. With c1ccc(CCCc2ccccn2)cc1 the “activity change, negative = cytotoxicity” value was 5.73%. With CNc1ncnc2nc[nH]c12 the “activity change, negative = cytotoxicity” value was -0.0093%. In the case of N#CCN(CC#N)CCN(CC#N)CC#N, the “activity change, negative = cytotoxicity” value was 1.38%. In the case of Nc1nc2c(ncn2CCC(CO)CO)c(=O)[nH]1, the “activity change, negative = cytotoxicity” value was 2.23% [at 42.5 µM]. In the case of CCCCCCCCCCCCI, the “activity change, negative = cytotoxicity” value was -9.46%. For CC(C)(C)C(=O)/C=C/c1ccc(Cl)cc1, the “activity change, negative = cytotoxicity” value was -1.12%. With CC(C)(C)N(CCO)CCO the “activity change, negative = cytotoxicity” value was -0.385%. With C=CC(=O)OCCCCCC the “activity change, negative = cytotoxicity” value was -1.55%. With NS(=O)(=O)c1cc2c(cc1C(F)(F)F)NC(Cc1ccccc1)NS2(=O)=O (stereo not given) the “activity change, negative = cytotoxicity” value was 7.32% [at 42.5 µM]. For CC1=CC(=O)CCC1, the “activity change, negative = cytotoxicity” value was 1.94%. In the case of CCCc1ccc(N)cc1, the “activity change, negative = cytotoxicity” value was 1.43%. With COc1cccc(Br)c1 the “activity change, negative = cytotoxicity” value was 8.31%. In the case of CC(C)(O)Cc1ccccc1, the “activity change, negative = cytotoxicity” value was 0.267%. In the case of CCN(CC)C(=O)c1ccc(O)c(OC)c1, the “activity change, negative = cytotoxicity” value was 0.498% [at 42.5 µM]. With CCO[Si](C)(OCC)OCC the “activity change, negative = cytotoxicity” value was 8.07%. With COC(=O)CCCCCCCCC(=O)OC the “activity change, negative = cytotoxicity” value was -0.0495%. With CCC(=O)Nc1cccc(N)c1 the “activity change, negative = cytotoxicity” value was 2.91%. In the case of CCCCCCCCCCCCCCCCCC(=O)OCCCCCCCCCCCCCC(C)C, the “activity change, negative = cytotoxicity” value was 0.448%. With NC(=O)c1ncn([C@@H]2O[C@H](CO)[C@@H](O)[C@H]2O)c1N the “activity change, negative = cytotoxicity” value was 5.03% [at 42.5 µM]. For CCCCCCCCCCC1CO1 (stereo not given), the “activity change, negative = cytotoxicity” value was 6.5%. In the case of NS(=O)(=O)c1cc2c(cc1Cl)NC(CSCc1ccccc1)=NS2(=O)=O, the “activity change, negative = cytotoxicity” value was -1.08% [at 42.5 µM]. With CCc1cc(S(=O)(=O)O)c2cc(C(C)C)cccc1-2 the “activity change, negative = cytotoxicity” value was -7.32% [at 42.5 µM]. In the case of OCC(O)[C@@H](O)[C@H](O)[C@H](O)CO[C@H]1O[C@H](CO)[C@@H](O)[C@H](O)[C@H]1O (stereo not given in full), the “activity change, negative = cytotoxicity” value was 4.73%. In the case of CCCCCCCCCCCCCCC, the “activity change, negative = cytotoxicity” value was 7.22%.

Target: Nuclear receptor subfamily 1 group I member 2 (Homo sapiens) (UniProt O75469)
Sequence (O75469 whole entry, looked up): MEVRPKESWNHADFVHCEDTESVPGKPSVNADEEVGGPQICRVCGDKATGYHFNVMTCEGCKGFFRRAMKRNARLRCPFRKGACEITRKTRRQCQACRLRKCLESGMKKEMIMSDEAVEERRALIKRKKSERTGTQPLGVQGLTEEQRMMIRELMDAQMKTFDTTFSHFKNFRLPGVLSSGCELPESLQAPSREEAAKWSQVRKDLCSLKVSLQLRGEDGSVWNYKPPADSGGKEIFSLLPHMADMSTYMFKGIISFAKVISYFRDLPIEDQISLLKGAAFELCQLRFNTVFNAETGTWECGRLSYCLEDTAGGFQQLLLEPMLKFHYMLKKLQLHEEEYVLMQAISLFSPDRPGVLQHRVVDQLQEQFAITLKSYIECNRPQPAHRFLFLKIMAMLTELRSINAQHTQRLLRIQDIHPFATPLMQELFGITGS
Assay: Human pregnane X receptor (PXR) small molecule agonists, qHTS assay (AID 1346982); further: nearly all actives have a fitted effect of over 35% in size; further: potency means the concentration at half of the fitted maximal effect
Conditions: PXR-Luc HepG2, CYP3A4 luciferase reporter, 24 h; series mostly up to 92.4 µM; activation: at the top concentration
In short: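 PXR-Luc HepG2 cells (CYP3A4 promoter-driven luciferase) were seeded in medium with 5% charcoal-stripped FBS, left 5 hr at 37 C, then exposed to compounds in DMSO for 24 hr. Luminescence was read after ONE-Glo addition.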
In the case of NCCNC(=O)c1ccc(Cl)cn1, the “activation” value was -7.32% [at 42.5 µM]. In the case of CC1CCN(CCCC(=O)c2ccc(F)cc2)CC1, the “activation” value was 1.28% [at 42.5 µM]. For OCCN1C[C@H](O)[C@@H](O)[C@H](O)[C@H]1CO, the “activation” value was -6.65% [at 42.5 µM]. With CCCCCCC(CCCCCCCCCCC(=O)OCC(COC(C)=O)OC(C)=O)OC(C)=O (stereo not given) the “activation” value was -0.0927% [at 42.5 µM]. In the case of NC(=O)CCCCC1CCSS1 (stereo not given), the “activation” value was -9.78% [at 42.5 µM]. With COc1cc(O)cc(O)c1 the “activation” value was -6.05% [at 42.5 µM]. With O=C1OC(=O)c2cc([N+](=O)[O-])ccc21 the “activation” value was 3.21%. For COCCOC(=O)CC#N, the “activation” value was -0.911%. With c1ccc(CCCc2ccccn2)cc1 the Potency was 34.4 µM (active). For CNc1ncnc2nc[nH]c12, the Potency was 9.86 µM (active). With N#CCN(CC#N)CCN(CC#N)CC#N the “activation” value was 0.186%. In the case of Nc1nc2c(ncn2CCC(CO)CO)c(=O)[nH]1, the “activation” value was 5.82% [at 42.5 µM]. With CCCCCCCCCCCCI the “activation” value was 10.3%. For CCC(C)OC(=O)N1CCCCC1CCO (stereo not given), the “activation” value was 13.6%. With CC(C)(C)C(=O)/C=C/c1ccc(Cl)cc1 the Potency was 54.5 µM (active). With CC(C)(C)N(CCO)CCO the Potency was 63.1 µM (active). With C=CC(=O)OCCCCCC the “activation” value was -3.29%. For NS(=O)(=O)c1cc2c(cc1C(F)(F)F)NC(Cc1ccccc1)NS2(=O)=O (stereo not given), the “activation” value was 0.892% [at 42.5 µM]. With CC1=CC(=O)CCC1 the “activation” value was -3.19%. In the case of COc1cccc(Br)c1, the “activation” value was 12.1%. For CC(C)(O)Cc1ccccc1, the “activation” value was 0.724%. With CCN(CC)C(=O)c1ccc(O)c(OC)c1 the “activation” value was -3.14% [at 42.5 µM]. For CCO[Si](C)(OCC)OCC, the “activation” value was 7.26%. With COC(=O)CCCCCCCCC(=O)OC the “activation” value was 1.33%. In the case of CCC(=O)Nc1cccc(N)c1, the “activation” value was 8.51%. With Nc1cc(C(Cl)=C(Cl)Cl)c(S(N)(=O)=O)cc1S(N)(=O)=O the “activation” value was -5.28% [at 42.5 µM]. For CCCCCCCCCCCCCCCCCC(=O)OCCCCCCCCCCCCCC(C)C, the “activation” value was 5.87%. In the case of NC(=O)c1ncn([C@@H]2O[C@H](CO)[C@@H](O)[C@H]2O)c1N, the “activation” value was -10.6% [at 42.5 µM]. For CCCCCCCCCCC1CO1 (stereo not given), the “activation” value was 17.9%. For NS(=O)(=O)c1cc2c(cc1Cl)NC(CSCc1ccccc1)=NS2(=O)=O, the “activation” value was 7.14% [at 42.5 µM]. For CCc1cc(S(=O)(=O)O)c2cc(C(C)C)cccc1-2, the “activation” value was 5.36% [at 42.5 µM]. With OCC(O)[C@@H](O)[C@H](O)[C@H](O)CO[C@H]1O[C@H](CO)[C@@H](O)[C@H](O)[C@H]1O (stereo not given in full) the “activation” value was 7.47%. In the case of C=CCOCC(O)CS(=O)(=O)O (stereo not given), the “activation” value was 5.42%. With CCCCCCCCCCCCCCC the “activation” value was -9.64%.
